# High-throughput results from PubChem.
# CYP2C19 activ: activators of human cytochrome P450 2C19; P33261; recombinant CYP2C19, luciferin-H EGE luminescence; stronger effect = higher value; 0 = fully inhibited enzyme, 1 = untreated enzyme; activation factor at 5 µM; 96,000 tested, under 10 active;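 active = activation factor of at least 2 at 5 µM in the primary screen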;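 also: 0 = wells with 2.5 mM tranylcypromine and 1 = vehicle-only wells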
# CYP2C9 activ: CYP2C9 (human) activation; P11712; recombinant CYP2C9, luciferin-H conversion, luminescence; stronger effect = higher value; factor 1 = untreated enzyme, 0 = blocked; activation factor at 5 µM; actives 1.4% (n = 96,000); AID 1024;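 active = activation factor of 2 or more for CYP2C9 at a 5 µM dose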;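 also: 0 = sulfaphenazole-blocked wells and 1 = vehicle-only wells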
# Target sequence (P11712 whole entry, looked up): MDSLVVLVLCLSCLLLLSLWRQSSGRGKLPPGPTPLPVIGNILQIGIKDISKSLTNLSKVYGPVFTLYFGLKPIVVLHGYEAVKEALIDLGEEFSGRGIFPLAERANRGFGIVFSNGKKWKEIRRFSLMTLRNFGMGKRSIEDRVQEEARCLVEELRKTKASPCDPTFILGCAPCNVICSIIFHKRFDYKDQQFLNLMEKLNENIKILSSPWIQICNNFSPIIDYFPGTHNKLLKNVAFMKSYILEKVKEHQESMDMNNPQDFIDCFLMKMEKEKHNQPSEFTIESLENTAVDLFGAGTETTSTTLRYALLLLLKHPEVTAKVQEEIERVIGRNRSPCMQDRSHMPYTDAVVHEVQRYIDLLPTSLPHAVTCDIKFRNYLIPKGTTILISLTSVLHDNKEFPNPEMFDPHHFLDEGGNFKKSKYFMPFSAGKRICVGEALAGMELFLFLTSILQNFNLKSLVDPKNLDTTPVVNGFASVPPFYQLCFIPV
# CYP2C9 inh: inhibitors of human CYP2C9. CYP2C9 Supersomes, luciferin-H conversion, luminescence. actives 20% (n = 96,000). inhibition, % at 5 µM;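 active = blocking of liver enzyme CYP2C9 beyond about 50% at 5 µM, limit read from the data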
# CYP2C19 inhib: inhibitors of human CYP2C19 | P33261 | CYP2C19 Supersomes, luciferin-H EGE luminescence, 30 min | inhibition, % at 5 µM | actives 21% (n = 96,000) | AID 778;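 active = CYP2C19 inhibition above a set limit at 5 µM in the primary screen, cut at about 50% in these data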;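 also: plate controls were negative control wells for no effect and 2.5 mM tranylcypromine positive control for full effect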
# * hit, by the source's call. This is a sample that favours compounds with a hit; in the whole collection about 31% have one here.
SMILES,CYP2C19 activ,CYP2C9 activ,CYP2C9 inh,CYP2C19 inhib
CCCCSC(=S)N(C)C1CCS(=O)(=O)C1 (configuration not stated),0.5,0.7,29,49
Cc1ccc(CCNC(=O)Cn2cccc2)cc1,0.2,0.8,22,76*
O=C(Nc1ccc2c(c1)OCCO2)c1ccco1,0.9,1,2,11
CCS(=O)(=O)N1CCCC(C(=O)NCCN2CCC(Cc3ccccc3)CC2)C1 (configuration not stated),1,1,2,5
Brc1cccc(-c2nnc(SCc3ccon3)n2-c2ccccc2)c1,0.5,0.6,44,50*
Cc1c(C)n(CC(O)CN2CCCCCC2)c2ccccc12 (configuration not stated),0.3,1,4,72*
COc1ccc(-c2nc(CSCC(=O)N3CCc4ccccc4C3)c(C)o2)cc1OC,0.8,0.8,16,16
CCOC(=O)C1CCN(S(=O)(=O)c2ccc(OC)c(Cl)c2Cl)CC1,1.1,1.2,-23,-14
Cn1nc(-c2ccc(Cl)cc2)c2cc(C(=O)N3CCN(c4ccccn4)CC3)sc21,0.7,0.4,56*,32
Cn1c(C(=O)N(Cc2ccccc2)Cc2ccccn2)cc2sccc21,0.1,0.1,91*,88*
O=C(Nc1ccccc1C(=O)O)c1ccc2ccccc2n1,1,0.8,16,-3
COc1ccc(CSc2nc(C)cc(=O)[nH]2)cc1,0.7,0.6,36,32
COc1cc(C)c(C(C)C)cc1S(=O)(=O)NCCCn1ccnc1,0,0,99*,100*
COc1cc(-c2nnc(COC(=O)c3cc(C)nc4ccc(C)cc34)o2)cc(OC)c1OC,0.1,0.1,88*,90*
CCOC(=O)Cn1c(S(=O)(=O)Cc2ccc(F)cc2)nc(-c2ccccc2)c1-c1ccccc1,0.5,0.6,44,52*
Cc1ccc(C(C)C)c(OCCN)c1,0.9,0.8,23,9
Cc1nc2c(-c3ccc(F)cc3)c(C)nn2c(C)c1CCC(=O)N1CCN(c2ccccc2)CC1,0.5,0.4,56*,50*
O=C(CSc1nc2ccccc2[nH]1)N1CCCCC1,0.1,0.8,16,88*
CCN(Cc1ccccc1)C(c1cc2cc(C)cc(C)c2[nH]c1=O)c1nnnn1CCOC (configuration not stated),0.9,0.9,7,5
O=C(COC(=O)c1cccc2ccccc12)Nc1ncc(C(F)(F)F)cc1Cl,0.6,0.8,24,42
COc1ccccc1CNC(=O)c1cccs1,0.6,1,-2,45
CCN(C(=O)c1c(C)cc(=O)oc1C)c1ccc2c(c1)OCO2,0.8,1,0,17
CSc1ccccc1NC(=O)Nc1cccc(Cl)c1Cl,0.9,0.8,20,13
O=c1cc(/C=C/c2ccccc2)oc2ccccc12,0.4,0.2,79*,62*
C=CCn1c(SCC(=O)Nc2cccc3ccccc23)nnc1-c1cnccn1,0.4,0.6,43,55*
SMILES,CYP2C19 activ,CYP2C9 activ,CYP2C9 inh,CYP2C19 inhib
Cc1cc(N2CCN(c3ccccc3)CC2)nc(-n2nc(C)cc2C)n1,0.4,0.1,90*,60*
CCOC(=O)C1CCN(C(=O)CCCOc2ccccc2)CC1,0.6,0.9,7,36
Cc1cc(C)cc(N2C(=O)CSC2c2cccs2)c1 (configuration not stated),0.4,1.2,-17,58*
Cc1ccc(-c2nn(CC(=O)NC(C)c3ccccc3)c(=O)c3ccccc23)cc1 (configuration not stated),0.8,0.6,38,22
O=C(c1ccccc1)c1nn(-c2ccc(Cl)cc2)c(=O)cc1C(F)(F)F,0.3,0.5,53*,75*
CCOC(=O)CNC(=O)CSc1ncnc2c1cnn2Cc1ccccc1,0.8,1.1,-10,23
Cc1ccc(C(=O)Nc2ccccc2N2CCN(C(=O)C(C)C)CC2)cc1C,0.2,0.1,89*,76*
COc1ccccc1NC(=O)c1nnn(Cc2ccccc2)c1NC(=O)C(F)(F)F,0.6,0.3,71*,45
CCOc1ccccc1N1CCN(C(=O)C(F)(F)F)CC1,0.8,0.9,10,24
Cn1nnc2cc(C(=O)N3CCSCC3)ccc21,1,1.1,-5,-4
COc1ccc(Cn2c(SCc3cc(C)ccc3C)nc3cc(OC)c(OC)cc3c2=N)cc1,0.6,0.4,56*,37
